The record followed here is ChEMBL document CHEMBL3988442, “University of Dundee, Small-Polar-MMV Screening Library” (2021).

Each structure is given as a SMILES string. For some of these results: Measured potencies and affinities stand elsewhere.

Holding throughout (design): scale not given: direction of the effect not stated beside the values
The target in assay [1] is Protein translocase subunit SecA (Escherichia coli (strain K12)) (UniProt P10408). In words: Assay to Identify E. coli SecA ATPase Inhibitors. Conditions: 30 µM. The format is functional.
Chain of Protein translocase subunit SecA (Escherichia coli (strain K12)) (P10408 whole entry): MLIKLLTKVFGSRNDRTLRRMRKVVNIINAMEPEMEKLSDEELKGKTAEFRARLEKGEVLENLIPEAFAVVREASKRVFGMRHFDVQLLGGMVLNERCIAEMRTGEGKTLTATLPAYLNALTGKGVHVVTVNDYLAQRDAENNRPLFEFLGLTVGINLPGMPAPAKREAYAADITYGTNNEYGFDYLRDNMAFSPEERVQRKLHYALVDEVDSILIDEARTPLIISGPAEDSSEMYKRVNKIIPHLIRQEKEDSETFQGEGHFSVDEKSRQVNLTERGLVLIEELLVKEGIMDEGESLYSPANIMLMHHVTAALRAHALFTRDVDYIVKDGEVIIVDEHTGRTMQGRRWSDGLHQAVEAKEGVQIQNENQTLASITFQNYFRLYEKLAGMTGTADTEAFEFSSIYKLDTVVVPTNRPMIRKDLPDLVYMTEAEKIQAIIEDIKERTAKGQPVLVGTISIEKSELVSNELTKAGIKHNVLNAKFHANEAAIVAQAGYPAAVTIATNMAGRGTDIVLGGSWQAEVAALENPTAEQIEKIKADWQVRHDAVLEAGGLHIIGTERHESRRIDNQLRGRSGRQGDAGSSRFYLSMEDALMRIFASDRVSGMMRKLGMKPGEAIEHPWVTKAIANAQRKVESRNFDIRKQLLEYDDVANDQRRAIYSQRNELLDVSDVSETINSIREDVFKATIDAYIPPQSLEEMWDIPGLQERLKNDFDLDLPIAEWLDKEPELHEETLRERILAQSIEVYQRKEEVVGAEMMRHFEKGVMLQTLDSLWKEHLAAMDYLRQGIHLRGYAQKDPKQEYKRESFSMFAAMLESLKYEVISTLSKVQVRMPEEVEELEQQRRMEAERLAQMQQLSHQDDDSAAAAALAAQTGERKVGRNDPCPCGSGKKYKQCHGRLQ
In assay [2] the target is T1, Ubiquitin-activating enzyme e1, putative (Leishmania donovani (strain BPK282A1)) (UniProt E9BSI1).
T1 sequence (whole entry): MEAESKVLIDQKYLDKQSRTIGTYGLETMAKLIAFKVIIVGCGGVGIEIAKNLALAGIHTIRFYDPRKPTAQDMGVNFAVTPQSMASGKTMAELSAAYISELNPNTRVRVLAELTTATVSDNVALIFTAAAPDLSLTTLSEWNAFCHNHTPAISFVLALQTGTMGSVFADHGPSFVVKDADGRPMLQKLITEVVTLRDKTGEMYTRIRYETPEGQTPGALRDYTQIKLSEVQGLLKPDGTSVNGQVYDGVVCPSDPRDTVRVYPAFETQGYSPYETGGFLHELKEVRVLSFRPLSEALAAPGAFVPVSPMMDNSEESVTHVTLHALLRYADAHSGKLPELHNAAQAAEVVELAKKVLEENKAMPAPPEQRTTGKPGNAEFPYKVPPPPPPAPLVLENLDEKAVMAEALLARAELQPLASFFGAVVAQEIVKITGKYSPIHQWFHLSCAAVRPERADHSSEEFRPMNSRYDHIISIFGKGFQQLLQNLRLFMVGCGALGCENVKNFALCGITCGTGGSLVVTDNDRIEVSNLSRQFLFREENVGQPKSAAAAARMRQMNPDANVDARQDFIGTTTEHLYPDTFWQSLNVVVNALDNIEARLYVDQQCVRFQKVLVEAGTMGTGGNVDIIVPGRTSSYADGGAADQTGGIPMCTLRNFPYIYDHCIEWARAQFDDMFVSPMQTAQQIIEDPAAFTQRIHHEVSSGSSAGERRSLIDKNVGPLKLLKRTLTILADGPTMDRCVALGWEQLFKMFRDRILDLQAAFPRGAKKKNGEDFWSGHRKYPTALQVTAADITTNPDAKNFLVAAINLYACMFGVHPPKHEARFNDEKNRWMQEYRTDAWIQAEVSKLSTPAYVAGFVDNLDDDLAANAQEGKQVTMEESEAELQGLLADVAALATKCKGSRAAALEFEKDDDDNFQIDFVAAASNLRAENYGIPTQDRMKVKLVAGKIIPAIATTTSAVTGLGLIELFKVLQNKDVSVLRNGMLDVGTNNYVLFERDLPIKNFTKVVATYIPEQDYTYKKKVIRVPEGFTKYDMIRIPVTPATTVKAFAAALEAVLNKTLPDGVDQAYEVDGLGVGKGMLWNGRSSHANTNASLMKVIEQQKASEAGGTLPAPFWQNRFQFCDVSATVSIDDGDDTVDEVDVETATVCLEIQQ
In words: Leishmania donovani Ubiquitin Activating Enzyme (LdE1). The format is functional. The conditions noted are these: 30 µM.

Assay [3] concerns the target AMP-activated protein kinase, AMPK (Homo sapiens) (UniProt P54646+O43741+P54619+Q9UGJ0+Q9Y478+Q13131+Q9UGI9). Kind of assay: AMP-dependent Kinase enzyme assay. An in vitro enzyme assay that detects ADP turnover that is directly proportional to AMPK activity. This uses naive AMPK that is activated during the assay with MK-8722. Conditions: 30 µM. The assay is classed as functional.

In assay [4] the target is Sialic acid-binding Ig-like lectin 9 (Homo sapiens) (UniProt Q9Y336). In words: Hs-Siglec9 ALPHAscreen SOP 20170721. Conditions: 10 µM.
Chain of Sialic acid-binding Ig-like lectin 9 (Homo sapiens) (Q9Y336 whole entry): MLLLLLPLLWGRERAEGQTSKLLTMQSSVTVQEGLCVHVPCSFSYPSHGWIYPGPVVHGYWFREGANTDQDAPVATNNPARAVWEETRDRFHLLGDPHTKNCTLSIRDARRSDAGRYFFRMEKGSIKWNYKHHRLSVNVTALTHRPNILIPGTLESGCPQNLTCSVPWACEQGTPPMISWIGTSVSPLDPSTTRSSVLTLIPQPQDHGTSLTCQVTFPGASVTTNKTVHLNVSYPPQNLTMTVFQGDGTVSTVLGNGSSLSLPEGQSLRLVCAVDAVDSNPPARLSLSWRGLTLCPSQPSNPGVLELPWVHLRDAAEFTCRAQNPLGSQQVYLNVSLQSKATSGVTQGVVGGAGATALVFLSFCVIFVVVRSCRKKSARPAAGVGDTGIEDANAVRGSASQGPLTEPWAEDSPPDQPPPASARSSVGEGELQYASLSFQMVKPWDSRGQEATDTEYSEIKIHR
Assay [5] relates to Trypanosoma cruzi. In words: Trypanosoma cruzi phosphomannomutase and mannose-1-phosphate guanylyltransferase assay. The conditions noted are these: 10 µM. The assay is classed as functional.
For assay [6], the target named is T2, Arginase-2, mitochondrial (Homo sapiens) (UniProt P78540).
T2 sequence (whole entry): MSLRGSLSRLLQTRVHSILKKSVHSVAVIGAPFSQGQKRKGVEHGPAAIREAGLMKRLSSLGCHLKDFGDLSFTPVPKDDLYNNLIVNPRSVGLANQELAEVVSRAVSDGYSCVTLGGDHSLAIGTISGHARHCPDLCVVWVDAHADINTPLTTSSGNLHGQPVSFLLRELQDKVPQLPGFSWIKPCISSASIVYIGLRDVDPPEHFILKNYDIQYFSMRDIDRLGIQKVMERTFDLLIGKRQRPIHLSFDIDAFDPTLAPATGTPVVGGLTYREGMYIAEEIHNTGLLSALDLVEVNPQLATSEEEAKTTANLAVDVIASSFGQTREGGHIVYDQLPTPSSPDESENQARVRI
Kind of assay: in vitro enzyme assay to detect the production of urea directly proportional to the activity of Arginase II. Further: in the data most compounds retested in dose-response had high values. Conditions: 33.3 µM. The format is functional.

For assay [7], the target named is T3, Proteasome subunit beta (Trypanosoma cruzi) (UniProt O96673).
T3 sequence (whole entry): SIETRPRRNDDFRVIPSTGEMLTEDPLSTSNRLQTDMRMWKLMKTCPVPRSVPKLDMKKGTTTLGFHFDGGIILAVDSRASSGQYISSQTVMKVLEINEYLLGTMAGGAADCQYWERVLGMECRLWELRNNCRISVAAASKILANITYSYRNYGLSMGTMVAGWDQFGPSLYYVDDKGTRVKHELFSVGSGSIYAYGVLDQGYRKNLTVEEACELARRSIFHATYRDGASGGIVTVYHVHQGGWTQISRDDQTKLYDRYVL
In words: Trypanosoma cruzi proteasome chymotrypsin-like activity (TcProtChymo) assay. Further: in the data most compounds retested in dose-response had high values. The format is functional. Conditions: 9.37 µM.

The species entered for assay [8] is Homo sapiens. In words: To identify inhibition of the IFN signalling (Jak-Stat) pathway via expression of an eGFP reporter gene under the control of an IFN-stimulated response element (ISRE) containing MxA promoter. The format is functional. The conditions noted are these: 30 µM.
In assay [9] the target is T4, Tyrosyl-tRNA synthetase, putative (Trypanosoma cruzi (strain CL Brener)) (UniProt Q4DSP6).
T4 sequence (whole entry): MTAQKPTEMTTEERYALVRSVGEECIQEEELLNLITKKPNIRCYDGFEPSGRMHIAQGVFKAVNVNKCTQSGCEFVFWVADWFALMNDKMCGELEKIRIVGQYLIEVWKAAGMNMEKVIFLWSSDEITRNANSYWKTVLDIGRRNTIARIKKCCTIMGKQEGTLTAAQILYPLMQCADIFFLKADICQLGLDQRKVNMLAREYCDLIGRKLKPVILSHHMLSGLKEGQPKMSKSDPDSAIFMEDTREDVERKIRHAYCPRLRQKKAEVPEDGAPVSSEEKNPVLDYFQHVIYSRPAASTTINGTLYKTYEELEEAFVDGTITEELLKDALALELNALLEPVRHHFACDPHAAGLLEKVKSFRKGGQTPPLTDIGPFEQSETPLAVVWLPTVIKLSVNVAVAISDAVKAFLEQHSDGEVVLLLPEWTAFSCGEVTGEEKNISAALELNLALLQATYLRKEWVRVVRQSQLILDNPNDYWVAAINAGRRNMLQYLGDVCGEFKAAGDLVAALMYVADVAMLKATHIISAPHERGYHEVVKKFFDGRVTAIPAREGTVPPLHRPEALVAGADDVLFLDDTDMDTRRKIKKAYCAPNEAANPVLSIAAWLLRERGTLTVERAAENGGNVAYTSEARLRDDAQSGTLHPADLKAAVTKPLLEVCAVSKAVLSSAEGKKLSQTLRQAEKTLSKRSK
Kind of assay: Trypanosoma cruzi tyrosyl tRNA synthetase (TcYRS) _High Tyrosine SOP. Further: in the data most compounds retested in dose-response had high values. Conditions: 30 µM. The assay is classed as functional.

For assay [10], the target named is T4, Tyrosyl-tRNA synthetase, putative (Trypanosoma cruzi (strain CL Brener)). Kind of assay: Trypanosoma cruzi tyrosyl tRNA synthetase (TcYRS) SOP. The format is functional. The conditions noted are these: 30 µM.
Assay [11] addresses Chromo domain-containing protein 1 (Saccharomyces cerevisiae (strain ATCC 204508 / S288c) (Baker's yeast)) (UniProt P32657). Kind of assay: ScCHD-1 Enzyme Inhibition Assay. Further: in the data most compounds retested in dose-response had high values. The format is functional. Conditions: 30 µM.

Chain of Chromo domain-containing protein 1 (Saccharomyces cerevisiae (strain ATCC 204508 / S288c) (Baker's yeast)) (P32657 whole entry, the tested form may be a part): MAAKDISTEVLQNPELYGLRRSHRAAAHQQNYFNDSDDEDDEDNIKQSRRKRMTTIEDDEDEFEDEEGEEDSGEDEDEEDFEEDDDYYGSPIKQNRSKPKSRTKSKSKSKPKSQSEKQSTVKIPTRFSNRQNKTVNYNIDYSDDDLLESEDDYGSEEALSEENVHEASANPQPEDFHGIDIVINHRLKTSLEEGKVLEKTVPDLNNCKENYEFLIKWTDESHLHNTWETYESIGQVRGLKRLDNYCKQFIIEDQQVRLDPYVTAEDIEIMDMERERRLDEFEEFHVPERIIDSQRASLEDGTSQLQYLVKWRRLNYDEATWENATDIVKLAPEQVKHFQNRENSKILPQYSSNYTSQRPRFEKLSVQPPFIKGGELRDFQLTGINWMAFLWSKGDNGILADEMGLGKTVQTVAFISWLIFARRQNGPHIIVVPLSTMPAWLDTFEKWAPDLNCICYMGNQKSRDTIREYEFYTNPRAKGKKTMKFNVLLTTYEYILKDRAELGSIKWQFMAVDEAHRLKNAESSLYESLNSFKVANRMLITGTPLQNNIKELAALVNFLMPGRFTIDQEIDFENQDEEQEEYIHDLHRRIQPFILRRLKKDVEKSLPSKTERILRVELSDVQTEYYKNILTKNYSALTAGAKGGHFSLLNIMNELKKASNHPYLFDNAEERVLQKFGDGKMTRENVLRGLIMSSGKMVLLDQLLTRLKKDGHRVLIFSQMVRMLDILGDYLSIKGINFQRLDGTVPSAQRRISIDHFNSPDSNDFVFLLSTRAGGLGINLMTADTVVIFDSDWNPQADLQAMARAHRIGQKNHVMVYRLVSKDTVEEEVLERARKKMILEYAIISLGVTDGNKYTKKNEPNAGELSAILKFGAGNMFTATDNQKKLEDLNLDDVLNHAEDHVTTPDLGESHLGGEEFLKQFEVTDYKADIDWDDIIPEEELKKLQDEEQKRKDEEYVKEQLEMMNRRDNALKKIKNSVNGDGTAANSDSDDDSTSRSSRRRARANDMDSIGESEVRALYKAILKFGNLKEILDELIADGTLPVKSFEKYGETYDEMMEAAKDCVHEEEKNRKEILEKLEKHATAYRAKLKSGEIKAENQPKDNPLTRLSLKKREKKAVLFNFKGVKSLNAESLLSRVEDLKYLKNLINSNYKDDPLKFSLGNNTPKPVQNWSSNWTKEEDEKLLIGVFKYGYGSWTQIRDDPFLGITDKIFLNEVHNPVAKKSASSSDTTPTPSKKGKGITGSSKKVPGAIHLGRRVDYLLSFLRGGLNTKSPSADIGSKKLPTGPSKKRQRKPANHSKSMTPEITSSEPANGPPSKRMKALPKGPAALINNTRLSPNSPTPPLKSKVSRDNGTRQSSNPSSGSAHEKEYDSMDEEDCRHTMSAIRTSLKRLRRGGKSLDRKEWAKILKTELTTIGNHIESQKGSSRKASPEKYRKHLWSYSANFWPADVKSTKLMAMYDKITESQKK

Consider `Cn1ccnc1CN(CCCO)C1CCCc2ccccc21` (stereo unspecified), for which the Percent Effect is -5.87% in [1]; 5.26% in assay [2]; 3.03% in assay [3]; 9.71% in [4]; 0.876% in assay [5]; -2.37% in assay [6]. The Percent Effect in assay [7] is 3.55%; in assay [8] it was 18.1%; in assay [9], 3.19%; in [10] it was 7.79%; in assay [11] it was -0.447%.

Consider `CN(CCCOc1ccc(F)cc1)Cc1nc2c(cnn2C)c(=O)[nH]1`, for which the Percent Effect is -0.991% in assay [1]; 15.8% in [2]; 0.698% in assay [3]; -3.57% in assay [4]; 4.39% in [5]; 1.8% in [6]. Moreover, the Percent Effect was 14.8% in assay [7]; 0.0389% in [8]; 8.37% in assay [9]; 23.5% in assay [10]; -8.26% in assay [11].

In the case of `Cc1csc(N2CCN(Cc3ccccn3)CC2C)n1` (stereo unspecified), the Percent Effect is -3.15% in assay [1]; 5.48% in assay [2]; -20.3% in assay [3]; -2.48% in [4]; -2.74% in assay [5]; 0.909% in assay [6]. The Percent Effect in assay [7] is 13.3%; in assay [8] it was 19.9%; in assay [9] it was 9.68%; in assay [10], 12.5%; in [11], -2.29%.

In the case of `CC(C)CN1Cc2c(C(=O)N(C)C)ncn2-c2ccccc2S1(=O)=O`, the Percent Effect in [1] was -3.52%; in assay [2] it was 5.41%; in assay [3], -2.12%; in [4], -3.11%; in [5], -2.83%; in assay [6] it was 0.319%. Also, the Percent Effect is 11.6% in assay [7]; -4.16% in assay [8]; 3.24% in assay [9]; 15.4% in [10]; 0.625% in assay [11].

With `CC(C)(C)n1cc(C(=O)N2CCCN(Cc3cccs3)CC2)cn1`, the Percent Effect in [1] was -1.01%; in assay [2], 5.26%; in [3], 3.41%; in assay [4], 2.97%; in assay [5], -3.57%; in [6], 3.45%. The Percent Effect is 9.19% in assay [7]; 14.5% in [8]; 1.47% in assay [9]; 9.76% in [10]; -2.3% in assay [11].

With `COc1cc(C)c(C(C)NC(=O)Nc2nnc(C)s2)cc1OC` (stereo unspecified), the Percent Effect is -4.05% in [1]; 5.41% in [2]; -4.62% in [3]; 14.6% in assay [4]; 7.72% in assay [5]; 1.24% in assay [6]. Also, the Percent Effect in assay [7] is 7.64%; in [8], 11.2%; in assay [9], 2.15%; in assay [10] it was 11.1%; in assay [11], -3.99%.

As for `Cc1nc(CC(=O)N2CCC[C@H]2c2nc(C(C)C)no2)cs1`, the Percent Effect was -6.79% in assay [1]; -1.39% in assay [2]; 0.72% in [3]; -1.32% in assay [4]; 1.26% in assay [5]; 3.09% in assay [6]. Besides, the Percent Effect was 7.19% in assay [7]; -13.6% in [8]; 3.16% in assay [9]; 5.13% in assay [10]; -0.504% in [11].

Take `CNc1nc(CNC(=O)Nc2cccc(-c3nnco3)c2)cs1`: the Percent Effect in [1] is -5.07%; in assay [2], 8.11%; in assay [3] it was 1.7%; in assay [4], -1.65%; in assay [5], -3.81%; in assay [6], -4.25%. Moreover, the Percent Effect in assay [7] is 4.13%; in assay [8], -4.5%; in assay [9], 2.97%; in assay [10] it was 1.22%; in [11], 4.29%.

As for `Cc1nc2cc(C3CCN(Cc4cccc(F)c4F)C3)nn2c(O)c1C` (stereo unspecified), the Percent Effect in [1] was -0.873%; in assay [2] it was 12.2%; in assay [3], 12.9%; in assay [4], -3.49%; in assay [5], 0.988%; in assay [6], -1.16%. Further, the Percent Effect in [7] was 2.81%; in assay [8], 10.8%; in [9] it was 3.23%; in assay [10], 11.7%; in assay [11] it was -14.4%.

Turning to `COc1cc(CN2CCN(c3cccc(OC)c3)C(=O)C2)cc(OC)c1`, the Percent Effect is -1.99% in [1]; 1.39% in assay [2]; -1.82% in assay [3]; -5.46% in assay [4]; -5.34% in assay [5]; -4.42% in assay [6]. The Percent Effect in assay [7] was 10.9%; in assay [8] it was -15.2%; in [9], 2.1%; in [10], 2.56%; in assay [11], -2.05%.

As to `O=C(NS(=O)(=O)c1ccccc1Cl)c1cccc2c1OCCO2`, the Percent Effect was -5.38% in assay [1]; 5.48% in assay [2]; -3.79% in assay [3]; 16.7% in assay [4]; 3.53% in assay [5]; 8.64% in assay [6]. The Percent Effect was 10.7% in assay [7]; 7.24% in [8]; -10.8% in [9]; -10% in assay [10]; 96.7% in assay [11].
